Screening data (PubChem BioAssay)
SW480 rerep: inducers of DNA re-replication in SW480 colon cancer cells; 1.8% of 340,000 active; Potency, µM (top dose mostly 46.1 µM), for inactives: top-dose re-replication activation, usual class: activators; SW480 DNA re-replication, Hoechst DNA content imaging, 48 h; also: % of control where 0% means no effect; nearly all actives have a fitted effect of over 55% in size
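Compounds, transferred as 23 nL by pin tool, were incubated with cells for 48 hr; DNA content per nucleus was then quantified by Hoechst staining and fluorescence plate imaging.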
KB-V1 MDR tox: kills drug-selected multidrug resistant KB-V1 cells | Potency, µM (top dose mostly 46.1 µM), usual class: cytotoxic | AID 1347076 | KB-V1 MDR cells viability, CellTiter-Glo, 72 h | 3.4% of 400,000 active; also: % is scaled to controls: 0 for no effect and ±100 for the full control effect; nearly all actives have a fitted effect of over 60% in size
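KB-V1 MDR subline cells in DMEM (phenol-red free, 10% FBS) exposed to compounds in qHTS concentration series for 72 h at 37 degrees C. Viability read by CellTiter-Glo luminescence; concentration-effect curves fitted after normalization and correction.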
HT1080NT lethal: kills 2HG-producing HT-1080-NT fibrosarcoma cells | HT-1080-NT fibrosarcoma viability, CellTiter-Glo ATP luminescence, 48 h | Potency, µM (top dose mostly 46.1 µM), for inactives: at the top dose activity, negative = less viability, actives largely listed as cytotoxic | 1.6% of 360,000 active;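 also: NT is the 2HG producing partner of a matched IDH1 knockdown line; 0% = DMSO-treated cells and -100% = media-only wells without cells; nearly all actives have a fitted effect of over 55% in size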
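HT-1080-NT; 750 cells/well; 5% FBS RPMI; 48 h compound, 37 degrees C; CellTiter-Glo luminescence; curve fitting and curve-class assignment.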
HT1080 IDH1KD tx: toxicity to HT-1080 IDH1 knockdown cells (counter line); Potency, µM (doses to about 46.1 µM), inactives show at the top dose activity, negative = toxicity, most hits filed as cytotoxic; 2% of 360,000 active; HT-1080 IDH1 knockdown viability, ATP luminescence, 48 h;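 also: 0% = DMSO wells and -100% = cell-free medium wells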
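Viability of IDH1-knockdown HT-1080 fibrosarcoma cells was assessed by CellTiter-Glo after 48 h at 37 °C with titrated compound; concentration-effect curves were classified by fit quality and response size.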
MCF10A rereplic: induces DNA re-replication in MCF 10a normal breast cells; Potency, µM (doses to about 46.1 µM), for inactives: top-dose activity, positive = re-replication, hits mostly activators; AID 624296; 2.9% of 350,000 active; MCF 10A DNA re-replication, Hoechst nuclear intensity, 48 h; also: % of control where 0% means no effect; nearly all actives have a fitted effect of over 50% in size
KB-3-1 cytotox: KB-3-1 parental cell cytotoxicity; KB-3-1 viability, CellTiter-Glo ATP luminescence, 72 h; Potency, µM (doses to about 46.1 µM), hits mostly cytotoxic; 1.4% of 400,000 active; also: % is scaled to controls: 0 for no effect and ±100 for the full control effect; nearly all actives have a fitted effect of over 60% in size
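KB-3-1 cells, DMEM (no phenol red) + 10% FBS; compound by pin transfer, 72 h, 37 °C. Readout: CellTiter-Glo luminescence after 10 min. Data normalized, curve-fitted.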
Numbers without * were called inactive; i = inactive; ? = inconclusive; / = no result shown; [ ] = remark or other dose. An excerpt weighted towards active compounds, which were near 7.9% of everything screened. Calls follow the shape of the dose curve; as a rule, active = well fitted curve in the direction sought with a large enough effect; inconclusive = small, poorly fitted or top-dose-only effect, or another doubt; inactive = no such curve, though single readings can be large; an effect the other way counts as inactive or inconclusive. Potency is read from the fitted curve at half-maximal effect.

SMILES	SW480 rerep	KB-V1 MDR tox	HT1080NT lethal	HT1080 IDH1KD tx	MCF10A rereplic	KB-3-1 cytotox
N#C/C(=C/c1ccc(N2CCCCCC2)o1)c1ccc(Cl)cc1	13µM*	i	5.62µM*	2.24µM*	2.91µM*	i
Cc1nn(CC(=O)NCCCN2CCN(C)CC2)c(=O)c2cc(-c3ccccc3)nn12	-4.3%	?	0.7%	12.4%	?	i
NC(=O)c1ccc(SCC(=O)OCC(=O)N2CCCC2=O)c([N+](=O)[O-])c1	-2.3%	i	0.6%	8.7%	1.0%	i
CC1=C(C(=O)Nc2ccc(CC(=O)NCc3ccc(OC(C)C)cc3)cc2)SCCO1	?	?	?	?	0.326µM*	0.366µM*
COc1cccc(/C=N/Nc2snc(SC)c2C#N)c1O	5.1%	16.4µM*	?	?	5.8%	13µM*
Cc1ccc(C)c(S(=O)(=O)N2CCCC2CNC(=O)C(=O)NC2CCCCCC2)c1 (stereo unspecified)	0.4%	i	7.8%	12.0%	27.9%	i
COC(=O)c1ccc(-n2nnnc2SCC(=O)N2CCCCC2)cc1	8.1%	20.6µM*	-5.3%	-15.3%	5.6%	i
CCN1C(=O)/C(=C/c2ccc(C)o2)N(C)C1=S	18.4µM*	?	4.8%	22.7%	?	i
COc1cc(/C=C/C(=O)c2ccc3c(c2)OCO3)cc(OC)c1OC	284.1%	20.6µM*	?	?	179.5%	?
CCN(CC(=O)Nc1c(F)cccc1F)C(=O)CCOc1ccccc1	1.1%	i	-1.6%	-6.0%	3.7%	i
CC(C)=NNC1=NC(C)(C)Cc2ccccc21	-4.1%	i	19.9%	9.4%	-3.3%	i
CN(CC1CCN(CCc2cccc(C(F)(F)F)c2)CC1)C(=O)c1ccccc1	-31.5%	i	2.7%	11.1%	?	i
Cc1ccc2c(c1)C(=O)CC(c1ccc3c(c1)OCCO3)O2 (stereo unspecified)	19.4%	i	-16.3%	-18.6%	16.4µM*	i
O=C(CSCc1ccc([N+](=O)[O-])cc1)NC1CC1	-4.3%	i	9.0%	18.0%	5.5%	i
CC(NCCc1ccc(S(N)(=O)=O)cc1)C(=O)NCCc1ccc(F)cc1 (stereo unspecified)	-7.3%	i	-0.1%	-0.5%	3.8%	i
O=C(COC(=O)/C=C/c1ccccc1)NNC(=O)c1ccccc1F	-2.6%	?	12.7%	28.7%	-0.4%	i
C=C(C)CNC(=S)N/N=C(\C)c1ccc(OC)cc1	17.7%	16.4µM*	9.0%	2.1%	7.9%	?
CC(C)Cn1c(N)c(C(=O)COC(=O)c2cccnc2Cl)c(=O)n(C)c1=O	-0.8%	i	7.3%	8.8%	0.9%	i
CC(=O)c1nn(-c2cccc(Br)c2)cc1C(=O)c1ccc(Cl)cc1	?	i	?	?	4.61µM*	i
Cc1ccc(S(=O)(=O)CCC(=O)OCC(=O)c2cc(C)ccc2C)cc1	-0.4%	i	3.4%	1.0%	1.4%	i
Nc1ccc2nc(SCc3ccccc3F)sc2c1	4.7%	i	-18.0%	-11.1%	20.6µM*	i
COc1ccc(C(=O)N(Cc2ccco2)Cc2cccs2)c(O)c1	-2.8%	i	-0.6%	-11.8%	5.3%	i
O=C(CN1CCOCC1)Nc1ncc(Cc2cccc3ccccc23)s1	21.9%	13µM*	?	0.4%	?	i
Cn1c(=O)c2c(n3cnnc13)-c1ccccc1CC21CCCC1	-3.4%	23.1µM*	-2.0%	-3.6%	-4.3%	i
CN1C=CC2=C(C#N)C(N)C(C#N)(C#N)C(c3ccccc3)C2C1 (stereo unspecified)	6.9%	14.6µM*	-0.5%	-4.4%	11.8%	i
SMILES	SW480 rerep	KB-V1 MDR tox	HT1080NT lethal	HT1080 IDH1KD tx	MCF10A rereplic	KB-3-1 cytotox
CCOC(=O)C1C(=O)NC(c2ccccc2)=NC1c1ccc(F)cc1 (stereo unspecified)	3.2%	i	20.4%	12.0%	5.9%	i
COc1cccc(/C=N/NC(=O)c2ccc(N3CCCC3=O)cc2)c1	1.84µM*	?	?	?	13µM*	16.4µM*
Cc1cccc(-c2noc(CN(C(=O)c3c(-c4ccccc4Cl)noc3C)C(C)C)n2)c1	25.5%	?	-1.3%	-0.8%	?	?
CC(=O)c1cc2ccc(O)cc2oc1=O	18.4µM*	i	1.6%	8.5%	20.6µM*	i
CCOc1ccc(CNC(=O)c2ccc(Sc3ccc(Cl)cc3)c(NC(C)=O)c2)cc1	4.0%	8.2µM*	-21.8%	?	?	?
CCOC(=O)CSC1=C(C#N)C(c2ccc(C)o2)CC(=O)N1 (stereo unspecified)	0.82µM*	?	1.03µM*	0.581µM*	?	0.581µM*
O=C(NNC(=S)NC1CCCCC1)c1cccc(S(=O)(=O)Nc2ccccc2Cl)c1	?	20.6µM*	2.9%	-4.4%	-8.3%	?
COc1cccc(NC(=O)CNS(=O)(=O)c2ccc(Cl)cc2)c1	-1.3%	i	-7.4%	-19.8%	0.1%	i
O=C(CSC(=S)N1CCCC1)c1cc(Br)cc(Br)c1O	5.17µM*	i	16.4µM*	-14.9%	18.9%	i
COc1cc(C(=O)Nc2ccc3ccccc3c2)cc(OC)c1OC	1.3µM*	?	1.3µM*	0.581µM*	2.59µM*	?
Cc1ccc(C(=O)NC(=S)N2CCN(c3cc(C)ccc3C)CC2)cc1	-5.5%	?	-10.3%	-15.6%	?	i
O=C1CCCC2=C1C1(CCCC1)N=C(Nc1nc3ccccc3s1)N2	-2.9%	i	9.6%	11.5%	?	i
CC1(C)CC(=O)C(C2C3=C(CC(C)(C)CC3=O)Oc3ccccc32)C(=O)C1 (stereo unspecified)	-5.7%	i	28.5%	-5.6%	4.2%	i
CCN(C[C@H]1N[C@@](C)(C(=O)OC)[C@H]2C(=O)N(Cc3ccccc3)C(=O)[C@@H]12)C(=O)C1CCCCC1	1.46µM*	i	1.8%	0.1%	-4.9%	i
CCOc1c(Br)cc(C(N)=O)cc1OC	-4.6%	i	-0.4%	0.8%	-8.8%	i
CC1(C)C(=Cc2ccccc2)C(=O)c2ccccc21	/	i	2.0%	0.2%	/	i
O=[N+]([O-])c1cccc2[nH]cnc12	/	i	/	/	/	i
